The whole screen tested about 5,500 compounds, of which about 2,000 (36%) were called active. Roughly 18% stayed inconclusive and do not appear here. No stated cut-off is given here; in the data, active means normalized growth mostly below about 0.91 (no sharp cut-off); inconclusive means no clear call, values can overlap the other calls; inactive means mostly above about 0.92. The list shows a part of the results.
Assay: chemical genetic growth profiling, strain panel (AID 1159580);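 further: tested at 20 µM; growth read once vehicle control cultures reached saturation at 30 °C; 1 = growth at the plate median or of vehicle wells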
Details: growth OD
[1] = S. cerevisiae deletion strains, locus YAL013W, strain DEP1, stronger effect = lower value
[2] = S. cerevisiae deletion strains, locus YBR229C, strain ROT2, stronger effect = lower value
[3] = S. cerevisiae deletion strains, locus YDL101C, strain DUN1, stronger effect = lower value
[4] = S. cerevisiae deletion strains, locus YDR150W, strain NUM1, stronger effect = lower value
[5] = S. cerevisiae deletion strains, locus YEL061C, strain CIN8, stronger effect = lower value
[6] = S. cerevisiae deletion strains, locus YGR078C, strain PAC10, stronger effect = lower value
[7] = S. cerevisiae deletion strains, locus YHR030C, strain SLT2, stronger effect = lower value
[8] = S. cerevisiae deletion strains, locus YHR087W, strain rtc3, stronger effect = lower value
[9] = S. cerevisiae deletion strains, locus YJL187C, strain SWE1, stronger effect = lower value
[10] = S. cerevisiae deletion strains, locus YJR043C, strain POL32, stronger effect = lower value
[11] = S. cerevisiae deletion strains, locus YJR075W, strain HOC1, stronger effect = lower value
[12] = S. cerevisiae deletion strains, locus YLR039C, strain RIC1, stronger effect = lower value
[13] = S. cerevisiae deletion strains, locus YLR058C, strain SHM2 (second series), stronger effect = lower value
[14] = S. cerevisiae deletion strains, locus YLR085C, strain ARP6, stronger effect = lower value
[15] = S. cerevisiae deletion strains, locus YLR262C, strain YPT6, stronger effect = lower value
[16] = S. cerevisiae deletion strains, locus YML094W, strain GIM5, stronger effect = lower value
[17] = S. cerevisiae deletion strains, locus YMR219W, strain ESC1, stronger effect = lower value
[18] = S. cerevisiae deletion strains, locus YMR263W, strain SAP30, stronger effect = lower value
[19] = S. cerevisiae deletion strains, locus YMR307W, strain GAS1, stronger effect = lower value
[20] = S. cerevisiae deletion strains, locus YNL153C, strain GIM3, stronger effect = lower value
[21] = S. cerevisiae deletion strains, locus YNL298W, strain CLA4 (second series), stronger effect = lower value
[22] = S. cerevisiae deletion strains, locus YNL322C, strain KRE1, stronger effect = lower value
[23] = S. cerevisiae deletion strains, locus YNR030W, strain Alg12, stronger effect = lower value
[24] = S. cerevisiae deletion strains, locus YOL006C, strain TOP1, stronger effect = lower value
[25] = S. cerevisiae deletion strains, locus YPL055C, strain LGE1, stronger effect = lower value
[26] = S. cerevisiae deletion strains, locus YPL241C, strain CIN2, stronger effect = lower value
[27] = S. cerevisiae deletion strains, locus YPR135W, strain CTF4, stronger effect = lower value
[28] = S. cerevisiae deletion strains, locus YDL134C, strain PPH21, stronger effect = lower value
[29] = S. cerevisiae deletion strains, locus YKL190W, strain CNB1, stronger effect = lower value
[30] = S. cerevisiae deletion strains, locus YCL061C, strain MRC1, stronger effect = lower value
[31] = S. cerevisiae deletion strains, locus YAL040C, strain CLN3, stronger effect = lower value
[32] = S. cerevisiae deletion strains, locus YDR363W, strain ESC2, stronger effect = lower value
[33] = S. cerevisiae deletion strains, locus YER002W, strain NOP16, stronger effect = lower value
[34] = S. cerevisiae deletion strains, locus YNL128W, strain TEP1, stronger effect = lower value
[35] = S. cerevisiae deletion strains, locus YNL175C, strain NOP13, stronger effect = lower value
[36] = S. cerevisiae deletion strains, locus YNL197C, strain WHI3, stronger effect = lower value
[37] = S. cerevisiae deletion strains, locus YNL224C, strain SQS1, stronger effect = lower value
[38] = S. cerevisiae deletion strains, locus YOR083W, strain WHI5 (second series), stronger effect = lower value

Measured: normalized growth

COC(=O)c1sccc1NC(=O)C1CC1
inactive: [1] 0.991 | [2] 1 | [3] 0.995 | [4] 0.942 | [5] 0.979 | [6] 0.978 | [7] 1.01 | [8] 0.99 | [9] 0.977 | [10] 1.02 | [11] 0.99 | [12] 1.01 | [13] 0.976 | [14] 0.92 | [15] 1.07 | [16] 0.962 | [17] 0.981 | [18] 0.988 | [19] 1.06 | [20] 1.01 | [21] 1 | [22] 0.979 | [23] 0.989 | [24] 0.982 | [25] 0.97 | [26] 0.97 | [27] 1.03 | S. cerevisiae strains, strain wild type, stronger effect = lower value 0.992

COC(=O)c1sccc1-c1ccc(/C=C/[N+](=O)[O-])o1
active: S. cerevisiae deletion strains, locus YDL214C, strain PRR2, stronger effect = lower value 0.126 | S. cerevisiae deletion strains, locus YDR477W, strain SNF1, stronger effect = lower value 0.518 | S. cerevisiae deletion strains, locus YER123W, strain YCK3, stronger effect = lower value 0.155 | S. cerevisiae deletion strains, locus YER133W, strain GLC7, stronger effect = lower value 0.121 | S. cerevisiae deletion strains, locus YFL009W, strain cdc4, stronger effect = lower value 0.718 | S. cerevisiae deletion strains, locus YFR019W, strain FAB1, stronger effect = lower value 0.154 | S. cerevisiae deletion strains, locus YGR040W, strain KSS1, stronger effect = lower value 0.551 | S. cerevisiae deletion strains, locus YGR052W, strain FMP48, stronger effect = lower value 0.268 | [7] 0.0849 | S. cerevisiae deletion strains, locus YHR079C, strain IRE1, stronger effect = lower value 0.113 | S. cerevisiae deletion strains, locus YHR082C, strain KSP1, stronger effect = lower value 0.178 | S. cerevisiae deletion strains, locus YHR205W, strain SCH9, stronger effect = lower value 0.509 | S. cerevisiae deletion strains, locus YJL095W, strain BCK1, stronger effect = lower value 0.126 | S. cerevisiae deletion strains, locus YJL157C, strain FAR1, stronger effect = lower value 0.14 | S. cerevisiae deletion strains, locus YJR066W, strain TOR1 (second series), stronger effect = lower value 0.0869 | S. cerevisiae deletion strains, locus YJR066W, strain TOR1, stronger effect = lower value 0.103 | S. cerevisiae deletion strains, locus YKL067W, strain YNK1, stronger effect = lower value 0.185 | S. cerevisiae deletion strains, locus YLR113W, strain HOG1, stronger effect = lower value 0.181 | S. cerevisiae deletion strains, locus YLR133W, strain CKI1, stronger effect = lower value 0.638 | S. cerevisiae deletion strains, locus YLR403W, strain SFP1, stronger effect = lower value 0.517 | S. cerevisiae deletion strains, locus YML070W, strain DAK1, stronger effect = lower value 0.111 | S. cerevisiae deletion strains, locus YMR205C, strain PFK2 (second series), stronger effect = lower value 0.704 | S. cerevisiae deletion strains, locus YNL020C, strain ARK1, stronger effect = lower value 0.702 | S. cerevisiae deletion strains, locus YNL183C, strain NPR1, stronger effect = lower value 0.0989 | S. cerevisiae deletion strains, locus YOL136C, strain PFK27, stronger effect = lower value 0.107 | S. cerevisiae deletion strains, locus YOR231W, strain MKK1, stronger effect = lower value 0.135 | S. cerevisiae deletion strains, locus YPL031C, strain PHO85, stronger effect = lower value 0.25 | S. cerevisiae deletion strains, locus YPL153C, strain RAD53, stronger effect = lower value 0.0913 | S. cerevisiae deletion strains, locus YPL204W, strain HRR25, stronger effect = lower value 0.091 | S. cerevisiae deletion strains, locus YPL256C, strain CLN2, stronger effect = lower value 0.147
inactive: S. cerevisiae deletion strains, locus YBL105C, strain PKC1, stronger effect = lower value 0.964 | S. cerevisiae deletion strains, locus YBR135W, strain CKS1, stronger effect = lower value 0.96 | S. cerevisiae deletion strains, locus YBR136W, strain MEC1, stronger effect = lower value 0.968 | S. cerevisiae deletion strains, locus YBR160W, strain CDC28, stronger effect = lower value 0.952 | S. cerevisiae deletion strains, locus YDL017W, strain CDC7, stronger effect = lower value 0.974 | S. cerevisiae deletion strains, locus YDL028C, strain MPS1, stronger effect = lower value 0.959 | S. cerevisiae deletion strains, locus YDL108W, strain KIN28, stronger effect = lower value 0.965 | S. cerevisiae deletion strains, locus YDR052C, strain DBF4, stronger effect = lower value 0.981 | S. cerevisiae deletion strains, locus YDR226W, strain ADK1, stronger effect = lower value 0.961 | S. cerevisiae deletion strains, locus YFR003C, strain YPI1, stronger effect = lower value 0.966 | S. cerevisiae deletion strains, locus YFR028C, strain CDC14, stronger effect = lower value 0.978 | S. cerevisiae deletion strains, locus YGR092W, strain DBF2, stronger effect = lower value 0.874 | S. cerevisiae deletion strains, locus YIL147C, strain SLN1, stronger effect = lower value 0.964 | S. cerevisiae deletion strains, locus YJL128C, strain PBS2, stronger effect = lower value 0.907 | S. cerevisiae deletion strains, locus YJR016C, strain ILV3, stronger effect = lower value 0.974 | S. cerevisiae deletion strains, locus YKL048C, strain ELM1, stronger effect = lower value 0.939 | S. cerevisiae deletion strains, locus YKL101W, strain HSL1, stronger effect = lower value 0.886 | S. cerevisiae deletion strains, locus YKL203C, strain TOR2, stronger effect = lower value 0.893 | S. cerevisiae deletion strains, locus YNL006W, strain LST8, stronger effect = lower value 0.958 | S. cerevisiae deletion strains, locus YNL207W, strain RIO2, stronger effect = lower value 0.977 | S. cerevisiae deletion strains, locus YNL307C, strain MCK1 (second series), stronger effect = lower value 0.823 | S. cerevisiae deletion strains, locus YOR061W, strain CKA2, stronger effect = lower value 0.729 | S. cerevisiae deletion strains, locus YOR119C, strain RIO1, stronger effect = lower value 0.875 | S. cerevisiae deletion strains, locus YOR329C, strain SCD5, stronger effect = lower value 0.965 | S. cerevisiae deletion strains, locus YPL209C, strain IPL1, stronger effect = lower value 0.969 | S. cerevisiae deletion strains, locus YPR025C, strain CCL1, stronger effect = lower value 0.955 | S. cerevisiae deletion strains, locus YPR106W, strain ISR1, stronger effect = lower value 0.959 | S. cerevisiae deletion strains, locus YPR111W, strain DBF20, stronger effect = lower value 0.961 | S. cerevisiae deletion strains, strain NNK1, stronger effect = lower value 0.963

COC(=O)c1sccc1-c1ccc(C(C)=O)o1
inactive: [1] 0.956 | [2] 0.975 | [3] 0.953 | [28] 0.974 | [4] 0.982 | [5] 0.949 | [6] 0.947 | [7] 0.722 | [8] 0.97 | [10] 0.977 | [11] 0.956 | [29] 0.976 | [12] 0.945 | [13] 0.965 | [15] 0.961 | [16] 0.898 | [17] 0.978 | [18] 0.977 | [20] 0.982 | [21] 0.841 | [25] 0.974 | [26] 0.891 | [27] 0.773
active: [14] 0.751 | [22] 0.935 | [23] 0.885 | [24] 0.727

CCOC(=O)Nc1ccsc1C(=O)OC
inactive: [1] 0.997 | [2] 1 | [30] 0.999 | [3] 0.988 | [28] 1 | [4] 0.975 | [5] 0.974 | [6] 0.986 | [7] 1 | [8] 1 | [10] 1 | [11] 0.986 | [29] 1 | [12] 0.983 | [13] 1 | [14] 0.988 | [15] 0.996 | [16] 0.985 | [17] 1 | [18] 1.02 | [19] 1.07 | [20] 0.987 | [21] 1.02 | [22] 0.983 | [23] 1.01 | [25] 0.981 | [26] 1.08 | [27] 0.947

COC(=O)C1=C(C)NC(C)=C(C(=O)OC)C1c1ccc(-c2ccsc2C(=O)OC)o1
inactive: [1] 1 | [2] 1 | [30] 0.989 | [3] 1 | [4] 0.941 | [5] 1.03 | [6] 0.994 | [7] 1.05 | [8] 0.985 | [9] 1.01 | [10] 0.994 | [11] 0.946 | [12] 1.05 | [13] 0.999 | [14] 0.992 | [15] 0.999 | [16] 1.01 | [17] 1 | [18] 1 | [19] 0.968 | [20] 0.99 | [21] 1.06 | [22] 0.991 | [23] 1.02 | [24] 1.06 | [25] 0.898 | [26] 0.862 | [27] 1

COC(=O)C1C2CC3c4[nH]c5cc(OC)ccc5c4CCN3CC2CC(OC(=O)c2cc(OC)c(OC)c(OC)c2)C1OC (configuration not stated)
inactive: [1] 0.996 | [31] 1.07 | [32] 1 | [33] 0.99 | [11] 1 | [18] 1 | [34] 0.98 | [35] 1 | [36] 0.989 | [37] 1.04 | [38] 0.934 | [25] 1.02

N[C@H](CO)C(=O)O
inactive: [1] 1.03 | [31] 1.01 | S. cerevisiae deletion strains, locus YCL061C, strain MRC1 (second series), stronger effect = lower value 1 | [4] 1 | [32] 1.03 | [33] 0.986 | [11] 1.01 | [19] 1 | [34] 0.999 | [35] 0.995 | [36] 0.999 | [37] 0.997 | [22] 1 | [38] 0.996 | [25] 1.02
